Assay results published in PubChem BioAssay AID1159580 (chemical genetic matrix, 2015).
About 2,000 (36%) of roughly 5,500 compounds were called active. Roughly 18% stayed inconclusive and do not appear here. Rule as the data show it: active = normalized growth mostly below about 0.91 (no sharp cut-off); inconclusive = no clear call, values can overlap the other calls; inactive = mostly above about 0.92. Some of the results follow.

Test: chemical genetic growth profiling, strain panel (AID 1159580);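 also: tested at 20 µM; growth read once vehicle control cultures reached saturation at 30 °C; 1 = growth at the plate median or of vehicle wells; lower values mean less growth of the strain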
Conditions: growth OD
[1] = S. cerevisiae deletion strains, locus YDL101C, strain DUN1, active compounds read low
[2] = S. cerevisiae deletion strains, locus YHR030C, strain SLT2, active compounds read low

Measured: normalized growth

Cc1nnsc1C(=O)O/N=C1/CCSc2ccc(F)cc21
inactive: S. cerevisiae deletion strains, locus YAL013W, strain DEP1, active compounds read low 0.975 | S. cerevisiae deletion strains, locus YBR229C, strain ROT2, active compounds read low 0.969 | S. cerevisiae deletion strains, locus YCL061C, strain MRC1, active compounds read low 0.994 | [1] 0.967 | S. cerevisiae deletion strains, locus YDL134C, strain PPH21, active compounds read low 0.982 | S. cerevisiae deletion strains, locus YDR150W, strain NUM1, active compounds read low 0.973 | S. cerevisiae deletion strains, locus YEL061C, strain CIN8, active compounds read low 0.943 | S. cerevisiae deletion strains, locus YGR078C, strain PAC10, active compounds read low 0.973 | S. cerevisiae deletion strains, locus YGR229C, strain SMI1, active compounds read low 0.983 | [2] 0.775 | S. cerevisiae deletion strains, locus YHR087W, strain rtc3, active compounds read low 0.966 | S. cerevisiae deletion strains, locus YJL187C, strain SWE1, active compounds read low 0.996 | S. cerevisiae deletion strains, locus YJR043C, strain POL32, active compounds read low 0.984 | S. cerevisiae deletion strains, locus YJR075W, strain HOC1, active compounds read low 0.994 | S. cerevisiae deletion strains, locus YKL190W, strain CNB1, active compounds read low 0.98 | S. cerevisiae deletion strains, locus YLR039C, strain RIC1, active compounds read low 0.848 | S. cerevisiae deletion strains, locus YLR058C, strain SHM2 (second series), active compounds read low 0.985 | S. cerevisiae deletion strains, locus YLR085C, strain ARP6, active compounds read low 0.856 | S. cerevisiae deletion strains, locus YLR262C, strain YPT6, active compounds read low 0.878 | S. cerevisiae deletion strains, locus YML094W, strain GIM5, active compounds read low 0.932 | S. cerevisiae deletion strains, locus YMR219W, strain ESC1, active compounds read low 0.988 | S. cerevisiae deletion strains, locus YMR263W, strain SAP30, active compounds read low 0.989 | S. cerevisiae deletion strains, locus YNL128W, strain TEP1, active compounds read low 1 | S. cerevisiae deletion strains, locus YNL153C, strain GIM3, active compounds read low 0.971 | S. cerevisiae deletion strains, locus YNL298W, strain CLA4 (second series), active compounds read low 0.973 | S. cerevisiae deletion strains, locus YNL322C, strain KRE1, active compounds read low 0.979 | S. cerevisiae deletion strains, locus YNR030W, strain Alg12, active compounds read low 0.945 | S. cerevisiae deletion strains, locus YOL006C, strain TOP1, active compounds read low 0.981 | S. cerevisiae deletion strains, locus YPL055C, strain LGE1, active compounds read low 0.956 | S. cerevisiae deletion strains, locus YPL241C, strain CIN2, active compounds read low 0.997 | S. cerevisiae deletion strains, locus YPR135W, strain CTF4, active compounds read low 0.874 | S. cerevisiae strains, strain wild type, active compounds read low 0.978

CN(C)/C=C1\CSc2ccc(Cl)cc2C1=O
inactive: S. cerevisiae deletion strains, locus YAR019C, strain CDC15, active compounds read low 0.927 | S. cerevisiae deletion strains, locus YBL105C, strain PKC1, active compounds read low 0.957 | S. cerevisiae deletion strains, locus YBR135W, strain CKS1, active compounds read low 0.965 | S. cerevisiae deletion strains, locus YBR136W, strain MEC1, active compounds read low 0.949 | S. cerevisiae deletion strains, locus YBR160W, strain CDC28, active compounds read low 0.95 | S. cerevisiae deletion strains, locus YDL017W, strain CDC7, active compounds read low 0.953 | S. cerevisiae deletion strains, locus YDL028C, strain MPS1, active compounds read low 0.953 | [1] 0.975 | S. cerevisiae deletion strains, locus YDL108W, strain KIN28, active compounds read low 0.947 | S. cerevisiae deletion strains, locus YDL132W, strain cdc53, active compounds read low 0.956 | S. cerevisiae deletion strains, locus YDL214C, strain PRR2, active compounds read low 0.763 | S. cerevisiae deletion strains, locus YDR052C, strain DBF4, active compounds read low 0.967 | S. cerevisiae deletion strains, locus YDR054C, strain cdc34, active compounds read low 0.94 | S. cerevisiae deletion strains, locus YDR226W, strain ADK1, active compounds read low 0.947 | S. cerevisiae deletion strains, locus YDR477W, strain SNF1, active compounds read low 0.832 | S. cerevisiae deletion strains, locus YER133W, strain GLC7, active compounds read low 0.811 | S. cerevisiae deletion strains, locus YFL009W, strain cdc4, active compounds read low 0.944 | S. cerevisiae deletion strains, locus YFL029C, strain CAK1, active compounds read low 0.932 | S. cerevisiae deletion strains, locus YFR003C, strain YPI1, active compounds read low 0.952 | S. cerevisiae deletion strains, locus YFR028C, strain CDC14, active compounds read low 0.942 | S. cerevisiae deletion strains, locus YGR040W, strain KSS1, active compounds read low 0.832 | S. cerevisiae deletion strains, locus YGR052W, strain FMP48, active compounds read low 0.799 | S. cerevisiae deletion strains, locus YGR092W, strain DBF2, active compounds read low 0.824 | S. cerevisiae deletion strains, locus YHR079C, strain IRE1, active compounds read low 0.555 | S. cerevisiae deletion strains, locus YHR082C, strain KSP1, active compounds read low 0.758 | S. cerevisiae deletion strains, locus YHR205W, strain SCH9, active compounds read low 0.75 | S. cerevisiae deletion strains, locus YIL147C, strain SLN1, active compounds read low 0.928 | S. cerevisiae deletion strains, locus YJL128C, strain PBS2, active compounds read low 1.01 | S. cerevisiae deletion strains, locus YJL157C, strain FAR1, active compounds read low 0.775 | S. cerevisiae deletion strains, locus YJR016C, strain ILV3, active compounds read low 0.965 | S. cerevisiae deletion strains, locus YJR066W, strain TOR1 (second series), active compounds read low 0.728 | S. cerevisiae deletion strains, locus YJR066W, strain TOR1, active compounds read low 0.633 | S. cerevisiae deletion strains, locus YKL048C, strain ELM1, active compounds read low 0.937 | S. cerevisiae deletion strains, locus YKL067W, strain YNK1, active compounds read low 0.771 | S. cerevisiae deletion strains, locus YKL101W, strain HSL1, active compounds read low 0.861 | S. cerevisiae deletion strains, locus YKL193C, strain SDS22, active compounds read low 0.938 | S. cerevisiae deletion strains, locus YKL203C, strain TOR2, active compounds read low 0.886 | S. cerevisiae deletion strains, locus YLR133W, strain CKI1, active compounds read low 0.799 | S. cerevisiae deletion strains, locus YLR403W, strain SFP1, active compounds read low 0.792 | S. cerevisiae deletion strains, locus YMR001C, strain CDC5, active compounds read low 0.941 | S. cerevisiae deletion strains, locus YMR205C, strain PFK2 (second series), active compounds read low 0.872 | S. cerevisiae deletion strains, locus YMR277W, strain FCP1, active compounds read low 0.943 | S. cerevisiae deletion strains, locus YNL006W, strain LST8, active compounds read low 0.952 | S. cerevisiae deletion strains, locus YNL020C, strain ARK1, active compounds read low 0.817 | S. cerevisiae deletion strains, locus YNL161W, strain CBK1, active compounds read low 0.955 | S. cerevisiae deletion strains, locus YNL183C, strain NPR1, active compounds read low 0.559 | S. cerevisiae deletion strains, locus YNL207W, strain RIO2, active compounds read low 0.922 | S. cerevisiae deletion strains, locus YNL222W, strain SSU72, active compounds read low 0.955 | S. cerevisiae deletion strains, locus YNL307C, strain MCK1 (second series), active compounds read low 0.822 | S. cerevisiae deletion strains, locus YOL078W, strain AVO1, active compounds read low 0.95 | S. cerevisiae deletion strains, locus YOL136C, strain PFK27, active compounds read low 0.691 | S. cerevisiae deletion strains, locus YOR061W, strain CKA2, active compounds read low 0.831 | S. cerevisiae deletion strains, locus YOR119C, strain RIO1, active compounds read low 0.862 | S. cerevisiae deletion strains, locus YOR231W, strain MKK1, active compounds read low 0.595 | S. cerevisiae deletion strains, locus YOR329C, strain SCD5, active compounds read low 0.953 | S. cerevisiae deletion strains, locus YPL031C, strain PHO85, active compounds read low 0.825 | S. cerevisiae deletion strains, locus YPL153C, strain RAD53, active compounds read low 0.752 | S. cerevisiae deletion strains, locus YPL204W, strain HRR25, active compounds read low 0.802 | S. cerevisiae deletion strains, locus YPL209C, strain IPL1, active compounds read low 0.954 | S. cerevisiae deletion strains, locus YPR025C, strain CCL1, active compounds read low 0.962 | S. cerevisiae deletion strains, locus YPR106W, strain ISR1, active compounds read low 0.95 | S. cerevisiae deletion strains, locus YPR111W, strain DBF20, active compounds read low 0.947 | S. cerevisiae deletion strains, strain NNK1, active compounds read low 0.941 | S. cerevisiae deletion strains, strain TSCII, active compounds read low 0.942
active: S. cerevisiae deletion strains, locus YER123W, strain YCK3, active compounds read low 0.565 | S. cerevisiae deletion strains, locus YFR019W, strain FAB1, active compounds read low 0.771 | [2] 0.311 | S. cerevisiae deletion strains, locus YJL095W, strain BCK1, active compounds read low 0.444 | S. cerevisiae deletion strains, locus YLR113W, strain HOG1, active compounds read low 0.537 | S. cerevisiae deletion strains, locus YML070W, strain DAK1, active compounds read low 0.618 | S. cerevisiae deletion strains, locus YPL256C, strain CLN2, active compounds read low 0.627
